High-throughput results from PubChem.
CaV13 FRET inh – Disruptors of the CACNA1D IQ motif to Ca2+-dependent inactivation inhibitor domain association, primary screening, Förster resonance energy transfer in intact living … | HEK cells, CFP/YFP FRET ICDI-IQ, plate reader, 10 min; percent FRET-ratio fall versus neutral wells | inhibition, % at 12.3 µM | 0.098% of 340,000 active;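 active = mean replicate inhibition of at least 30% and at least 1% of replicates passing that level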;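 note: 0% = median of the neutral control wells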
VLA-4 inh – inhibition in a human VLA-4 binding assay; 0.2% of 330,000 active; inhibition, % (about 7 µM as worked out from the volumes in the protocol); P13612; VLA-4 expressing cells, ligand binding flow cytometry; in the data active = inhibition above about 50%
Exocytosis inh – lytic granule exocytosis inhibition | AID 651702 | 0.66% of 360,000 active | inhibition, % at 10 µM | TALL-104 LAMP-1 surface exposure, flow cytometry; cells stimulated with thapsigargin and PMA;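 active = inhibition above about 55%, limit read from the data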
ABCB6 inh 2 – blocks the human ABCB6 transporter | 0.19% of 360,000 active | Q9NP58 | AID 602162 | K562-ABCB6 porphyrin accumulation, flow cytometry, 1 h; active compounds read low | fluorescence ratio to DMSO, % at 10 µM;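 active = fluorescence ratio to DMSO below 75%, the collection mean minus 3 SD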;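 note: signal is porphyrin accumulated inside mitochondria; 100% equals median channel fluorescence of DMSO control wells; lower ratio means ABCB6 inhibition with less porphyrin fluorescence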
An asterisk follows results filed as active; i = inactive; . = no result given; + = active, no number; ! = not confirmed by another sample. Only some compounds are listed: those with a hit (about 1.1% of all), similar ones and a draw of the others.

SMILES	CaV13 FRET inh	VLA-4 inh	Exocytosis inh	ABCB6 inh 2
N#Cc1ccc(OCC(=O)OCC(=O)N2CCc3ccccc32)cc1	35*	.	16	93
c1ccc(C2=NNC(c3ccccn3)=NN2)nc1	-16	-16	7	99
O=C1c2ccccc2NC(c2cccc([N+](=O)[O-])c2)N1CCc1ccccc1 (stereo not given)	-3	11	76*	95
Fc1ccc2[nH]c3c(N4CCN(c5ccccc5)CC4)ncnc3c2c1	-7	-3	52	111
COc1c(C)cc(C(=O)C2CCCN(C(=O)c3snnc3C)C2)cc1C (stereo not given)	-5	5	-10	103
CC(C)n1nccc1NC(=O)COC(=O)c1ccc(NC(N)=O)cc1	-3	-1	15	100
c1cncc(-c2noc(-c3cccc4ccccc34)n2)c1	-8	-14	-1	99
Cc1ccc(S(=O)(=O)N2CCCc3nc(-c4ccc(Br)cc4)ccc32)cc1	-4	.	.	.
Cc1ccc(NC(=O)Cn2c(O)c(N=NS(=O)(=O)c3ccc(C)cc3)c3ccccc32)cc1	-4	-6	56*	107
CC(=O)N/C(=N/c1nc(C)cc(C)n1)Nc1ccc(C)cc1C	-6	8	66*	96
CCOC(=O)c1ccc(N2C(=O)CC(N(C)CCc3ccc(OC)c(OC)c3)C2=O)cc1 (stereo not given)	-6	-5	2	102
COc1ccc(NC(=O)/C(C#N)=C/c2ncc([N+](=O)[O-])n2C)c(OC)c1	-5	-7	97*	108
Cc1ccc(-c2nc3ccsc3c(=O)[nH]2)cc1	60*	10	0	96
O=C(NC1CCCC1)[C@@H]1CCCN1C(=O)[C@H](Cc1cccnc1)NC(=O)N1CCOCC1	-11	.	.	.
Cc1ccc(-n2c(C)c([N+](=O)[O-])c3ccc(O)c(CN(C)C)c32)cc1	-4	24	-1	92
CCN1C(=O)c2cccc3c(S(=O)(=O)N(C)C)ccc1c23	42*	.	-8	95
CC(=O)OCCCNc1cc(Sc2nc3ccccc3s2)c2nonc2c1[N+](=O)[O-]	.	16	69*	101
Cc1ccc(Oc2nc3ccccn3c(=O)c2/C=C(\C#N)C(=O)NC2CCS(=O)(=O)C2)cc1 (stereo not given)	16	-3	74*	96
Cc1cc(Cl)ccc1NNC(N)=S	-4	10	62*	98
Clc1ccc(Oc2cnc3ccccc3n2)cc1	-6	30	2	101
COc1ccc(OC)c(-c2cc(C(=O)Nc3ccccc3C(N)=O)c3ccccc3n2)c1	-20	2	52	81
Cc1cc(C)nc(NC(=O)c2ccc(Cl)cc2)n1	-6	-8	-1	101
O=C1c2ccccc2S(=O)(=O)N1CC(O)COc1ccc(Br)cc1 (stereo not given)	-5	5	-3	73*
CCOC(=O)c1c(-c2ccc(C)o2)csc1NC(=O)CN1CCCCC1	-7	0	10	94
CCS(=O)(=O)c1ncc(Cl)c(C(=O)Nc2ccc(S(=O)(=O)N3CCC(C)CC3)cc2)n1	-2	33	22	44*
SMILES	CaV13 FRET inh	VLA-4 inh	Exocytosis inh	ABCB6 inh 2
COCCNC(=S)N/N=C/c1ccc(-c2ccc([N+](=O)[O-])cc2)o1	+	-10	3	112
Cc1ccc(NC2=C(Cl)C(=O)c3ccccc3C2=O)cc1	-2	21	74*	97
O=C(C#Cc1cccc([N+](=O)[O-])c1)c1ccccc1	.	9	70*	95
Cc1ccc(N=c2ssnc2Cl)cc1	-4	9	95*	104
Cc1cccc(C)c1NC(=O)c1sccc1SCc1cccc(C(F)(F)F)c1	-8	2	66*	90
C[C@H](c1ccccc1)N1C[C@@H](COCc2ccccc2)Oc2cccc(Oc3ccc(C(C)(C)C)cc3)c2S1(=O)=O	-8	.	.	.
CC(=NNc1nc2ccccc2o1)c1cc2ccccc2cn1	-10	.	101*	273
CN(C)CCCN(C(=O)c1ccc(S(=O)(=O)N(C)Cc2ccccc2)cc1)c1nc2cc3c(cc2s1)OCO3	-3	4	34	92
CCCC(C(=O)NC1CCCC1)N(Cc1ccc(OC)cc1)C(=O)c1snc(C(N)=O)c1N (stereo not given)	-3	-6	40	100
CN(c1ccccc1)S(=O)(=O)c1ccc(NC(=O)c2nc(S(C)(=O)=O)ncc2Cl)cc1	-15	33	31	40*
COCCNc1nc(NCC2CCCCC2)c2sc(-c3ccccc3)cc2n1	-14	.	53	90
O=C(Nc1ccc(Cl)c(S(=O)(=O)N2CCOCC2)c1)c1ccc(OCC2CCCO2)cc1 (stereo not given)	.	2	94*	98
O=C(O)C1C2C=CC(O2)C1C(=O)Nc1ccccc1C(F)(F)F (stereo not given)	-5	-2	83*	101
CCS(=O)(=O)c1ncc(Cl)c(C(=O)Nc2ccccc2OC)n1	-5	-21	24	69*
CC(C(=O)Nc1ccc(Cl)cc1)N1C(=O)NC2(CCCC2)C1=O (stereo not given)	-4	5	1	93
C[C@@H]1CN(c2ccc(N3CCNC[C@H]3C)cc2C#N)CCN1Cc1ccccc1	-9	.	.	.
CCOc1ccc(/C=N/NC(=O)Cc2csc(Nc3cccc(C(F)(F)F)c3)n2)c(OCC)c1	-5	-1	68*	108
COc1ccc(-c2ccc3c(n2)CCCN3S(=O)(=O)c2ccc(C(F)(F)F)cc2)cc1	-11	.	.	.
Cc1c(CN2CCC(n3nccc3NC(=O)C3CC3)CC2)[nH]c2ccccc12	-2	15	-5	94
COCCn1c(C)cc(C(=O)COC(=O)C23CC4CC(CC(O)(C4)C2)C3)c1C	-4	11	20	2.0*
O=C(Cc1ccc(Br)cc1)N/N=C/c1cccnc1	-3	1	12	95
O=c1[nH]c2ccccc2nc1/C=C/c1ccccc1	+	-9	3	100
O=C(COC(=O)CCc1ccc(S(=O)(=O)N2CCOCC2)cc1)NCc1ccc(Cl)cc1	-3	9	-3	97
CCOC(=O)C1CCCN(CCCc2ccccc2)C1 (stereo not given)	38*!	23	-2	98
COc1ccc(-c2ccc3c(n2)CCCN3S(=O)(=O)c2ccc(F)cc2)cc1	-9	.	.	.
SMILES	CaV13 FRET inh	VLA-4 inh	Exocytosis inh	ABCB6 inh 2
Cc1ccc2nc(Cl)c(/C=C/C(=O)c3ccco3)cc2c1	-21	-4	86*	98
CCOc1ccc(S(=O)(=O)/N=C(/Nc2ccc(C)c(S(=O)(=O)N3CCOCC3)c2)c2ccccc2)cc1	-6	5	2	100
COc1ccccc1NC(=O)COC(=O)c1c(NC(C)=O)sc(C)c1C	-6	.	2	105
O=C(CN1CCCc2ccccc21)Nc1ccc(F)cc1[N+](=O)[O-]	-4	-111	-2	95
C=CCn1c(=S)[nH]c2nc3c(cc2c1=O)CCCC3	-9	4	0	70*
Oc1ccc2sc(-c3ccccc3O)c(-c3ccc(OCCN4CCCCC4)cc3)c2c1	-7	.	36	95
N#CC1(NC(=O)COC(=O)c2cc(O)c3ccccc3c2O)CCCCC1	.	-13	61*	117
CC(C)(C)N(Cc1ccccc1)C(=O)COC(=O)c1ccc(S(=O)(=O)N2CCOCC2)cc1	-7	-2	63*	96
